Source: PubChem
Hits are enriched below; roughly 3% of the tested compounds scored in any of these assays.
SARS PLP yeast – blocks SARS-CoV papain-like protease in a yeast assay. S. cerevisiae expressing SARS-CoV PLpro, growth rescue. Potency, µM (highest dose often 32.9 µM), for inactives: at the highest dose activity, positive = growth rescue, hits mostly activators. hit rate 0.19% among 330,000; calls by dose curve; note: 0% is about no effect; nearly all actives have a fitted effect of over 55% in size
Sm TGR inh – S. mansoni TGR enzyme inhibition | Potency, µM (doses to about 114 µM), for the others: top-dose activity change, negative = inhibition, actives largely listed as inhibitors | hit rate 3% among 360,000 | purified TGR, DTNB reduction, TNB absorbance 405 nm; active = well fitted inhibition curve with a large enough effect; inconclusive = small, poorly fitted or top-dose-only effect; inactive = no such curve, though single readings can be large or run the other way; note: % is set by controls: 0 for no effect and ±100 for the full control effect; nearly all actives have a fitted effect of over 60% in size
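First, TGR (20 nM dispensed) and NADPH were mixed with compound. Second, a 15 min room-temperature incubation followed. Third, further NADPH and then DTNB were added to start the reaction. Finally, TNB absorbance was monitored kinetically.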
* hit, by the source's call; u = inconclusive; x = not tested or not shown; ! = not active in a repeat. Potency is the fitted concentration of half-maximal effect.

SMILES | SARS PLP yeast | Sm TGR inh
Cc1ccc2c(c1)Oc1ccc(NC(=O)CCl)cc1C(=O)N2 | 1% | 11µM*
O=C(C[n+]1ccccc1)Nc1c(Cl)cc(Cl)cc1Cl | 1% | 8.9µM*
CCOc1ccc(NCC(=O)N/N=C/C=C/c2ccccc2)cc1 | -19% | -4%
COCCNC(=O)CN1C(=O)c2cccnc2Oc2ccc(Cl)cc21 | x | 1%
COc1ccc(CCNC(=O)c2cnn(-c3ccc(F)cc3)c2C2CCN(C(=O)OC(C)(C)C)CC2)c(OC)c1 | x | 5%
CC1CCCCN1CCCNC(=O)c1cc(Sc2cccc(Cl)c2)nc2ccccc12 (centres undefined) | x | 0%
Cc1ccc(C)c(OCCn2c(-c3ccc(Cl)cc3)nc3ccccc3c2=O)c1C | x | 4%
CCOC(=O)C1CCN(S(=O)(=O)c2c(Cl)ccc3nonc23)CC1 | -29% | 0.89µM*
CCOc1ccc(NC(=O)c2cc(C)nc3c2c(C)nn3-c2cccc(F)c2)cc1 | x | 2%
C/C=C1/C[N+]2(C)CCC34C(=C(C=O)[C@H]1C[C@@H]32)Nc1ccccc14 (some centres undefined) | x | 28µM*
COc1cc(C2CC(=O)Nc3cc4c(cc32)OCCO4)cc(Br)c1OC (centres undefined) | x | 1%
O=C1CN(C(=O)CNCc2cccc(Cl)c2)c2ccccc2N1 | 0% | 45µM*
O=C(Nc1nc2n(n1)C(c1ccc(Cl)cc1)C=C(c1ccccc1)N2)c1ccco1 (centres undefined) | x | -9%
CC(C)(C)c1ccc(C(=O)N2CCCC(c3nc4c(nnn4Cc4cccc(F)c4)c(=O)[nH]3)C2)cc1 (centres undefined) | x | 0%
COc1ccc(NC(=O)CCc2c(C)nn(-c3ccc(N4CCOCC4)nn3)c2C)cc1Cl | x | -3%
O=C(NCCC(=O)N1CCN(c2ccccc2F)CC1)c1ccco1 | -3% | -12%
CCOc1cc(-c2cc(-c3ccc(C)o3)nc(N)c2C#N)ccc1O | -14% | -24%
COc1ccc(NC(=O)CSc2oc(-c3ccc(C)cc3)nc2S(=O)(=O)c2ccc(C)cc2)c(OC)c1 | x | 50µM*
COc1ccc(C(=O)N(c2ccc(C)cc2)S(=O)(=O)c2ccc(C)cc2)cc1 | x | 0%
CCN(CC)c1ccc(/C=c2\sc3nnc(-c4ccccc4Cl)n3c2=O)cc1 | 10% | 8%
Clc1nssc1=Nc1nncs1 | 3% | 50µM*
CC(C)c1ccc(NC(=O)Cn2c(=O)n(CC3CCC(C(=O)NCCc4ccccc4)CC3)c(=O)c3ccccc32)cc1 (centres undefined) | x | 1%
Cc1ccc(Sc2ccc(N3CCCC(C(=O)Nc4ccc(Br)cc4)C3)nn2)cc1 (centres undefined) | x | 0%
COC(=O)C1Cc2c([nH]c3ccccc23)C2(CCN(Cc3ccccc3)CC2)N1 (centres undefined) | -2% | -9%
CC(CCc1ccco1)N(C)S(=O)(=O)c1csc(C(N)=O)c1 (centres undefined) | 0% | -8%
SMILES | SARS PLP yeast | Sm TGR inh
COCC(C)n1c(COc2ccccc2F)nnc1SCC(=O)Nc1oc(C)c2c(C)n[nH]c(=O)c12 (centres undefined) | 5% | 25µM*
Cc1ccc(/C=c2\sc3nc(-c4ccccc4Br)nn3c2=O)o1 | -2% | 45µM*
CCCC(O)(CCC)C(=O)NN(C(=O)OC)c1ccccc1 | -12% | 46%
CCCc1nc2sc3ccccc3c(=O)c2c(=O)n1Cc1ccc(OC)cc1 | 0% | -13%
CCOC(=O)N1CCN(C(=O)CS(=O)(=O)Cc2nc(-c3ccccc3F)oc2C)CC1 | -2% | -30%
COCC(=O)N1CCCC(C(=O)c2ccc(-c3ccccc3)cc2)C1 (centres undefined) | -12% | 28µM*
COc1ccccc1Nc1nc2ccc(Cl)cc2nc1-n1nc(C)cc1C | x | 3%
COC(=O)c1c(N)n(-c2cc(Cl)cc(Cl)c2)c2nc3ccccc3nc12 | x | -11%
COc1ccc(OC)c(NC(=O)CSC2=Nc3ccccc3C3=NC(CCC(=O)NCc4ccco4)C(=O)N23)c1 (centres undefined) | x | -2%
COc1ccc(C(=O)NC(=S)Nc2cccc3ncccc23)cc1[N+](=O)[O-] | -2% | 6.3µM*
O=C(CSc1nc(-c2ccccc2F)nc2cc(=O)[nH]n12)Nc1cccc(C(F)(F)F)c1 | x | 3%
O=C(NC(=S)Nc1cccc2ncccc12)c1ccco1 | 0% | 14µM*
CCc1nn(CC(=O)N2CCN(c3cccc(C(F)(F)F)c3)CC2)c(=O)c2cccn12 | x | -13%
Cc1cc(N2CCN(c3cccc(C(F)(F)F)c3)CC2)n2nc(-c3ccccc3C)nc2n1 | x | -4%
CCN(CC)S(=O)(=O)c1ccc(NC(=S)Nc2ccccc2)cc1 | 2% | u
CCOC(=O)C(NC(=O)CCl)(Nc1sc(C)c(CC)c1C#N)C(F)(F)F (centres undefined) | 7% | 16µM*
Cc1ccc(S(=O)(=O)NC(CC(C)C)C(=O)NCc2ccco2)cc1 (centres undefined) | 3% | -3%
Cc1ccc(/C(C#N)=C\c2ccc(N3CCOCC3)o2)cc1 | -35% | 3.2µM*
Cc1ccc(NC(=O)c2ccc(NC(=O)N3CCSc4ncccc43)cc2)cc1Cl | x | -12%
ClC1=C(Cl)C(Cl)=C(Cl)C1=C/C=C/c1ccccc1 | 0% | 50µM*
O=C(CSc1cn(CCNC(=O)c2c(F)cccc2F)c2ccccc12)Nc1ccc2c(c1)OCCO2 | x | 1%
Cc1cccc(N2C(=O)CCSC23C(=O)N(Cc2ccc(F)cc2)c2ccccc23)c1 (centres undefined) | x | 0%
CCOC(=O)C1(CC2CCCCO2)CCN(Cc2ccccc2-c2ccco2)CC1 (centres undefined) | 0% | 40µM*
CCN(c1cccc(C)c1)S(=O)(=O)c1c(C)nc2sc(C)cn2c1=O | x | 2%
CCCCSc1nnc2c(n1)OC(c1ccc(Br)s1)Nc1ccccc1-2 (centres undefined) | x | -20%
SMILES | SARS PLP yeast | Sm TGR inh
CCOc1ccc(N2CC(C(=O)NCC(=O)Nc3ccc(F)c(F)c3F)CC2=O)cc1 (centres undefined) | 0% | 32µM*
Clc1ccc(N=c2ssnc2Cl)nc1 | 1% | 2%
Cc1ccc(NC(=O)c2oc3ccccc3c2NC(=O)C2CCCCC2)cc1 | x | -1%
COc1ccc(CCn2c(=O)c3ccccc3n(CC(=O)Nc3cccc(C)c3)c2=O)cc1OC | x | -3%
Cc1nnsc1C(=O)N1CCCC(N2CCN(c3ccc(F)cc3)CC2)C1 (centres undefined) | 0.71µM* | -5%
CCOc1ccc(CC(=N)C2=C(O)CC(C)(C)CC2=O)cc1OCC | 18% | -13%
CCCCc1cc(-c2n[nH]c(=S)o2)c2ccccc2n1 | -3% | 45µM*
O=C(C1COc2ccccc2O1)N1CCN(c2nc3c(F)cccc3s2)CC1 (centres undefined) | x | -6%
COc1cccc(-c2nc(SCc3cccc(Br)c3)n3[nH]c(=O)cc3n2)c1 | x | -7%
O=C1N=C(N2CCN(c3ccccc3)CC2)S/C1=C\c1ccco1 | -5% | 22µM*
COc1ccc(C(=O)CSc2n[nH]c(=O)n2Cc2ccco2)cc1 | -1% | -23%
O=C(OCc1ccco1)c1ccc(S(=O)(=O)N2CCCCC2)cc1 | 1% | 7.1µM*
CCOC(=O)NC(NC(=S)Nc1ccc(OC)cc1)C(Cl)(Cl)Cl (centres undefined) | -14% | -9%
Nc1ccc2ccc3cccc[n+]3c2c1 | -7% | 32µM*
Cc1ccc2c(c1)N(Cc1cccc(F)c1)C(=O)C(C)O2 (centres undefined) | -10% | 4%
Cc1cccc(-n2nnc(-c3nc(-c4cccs4)no3)c2N)c1C | x | -1%
